One assay has as its target C2orf55. The experiment in a line: pooled miR-30 sensor sort-seq; sequence = guide strand. As to conditions: shRNA.
For the sequence TTATTTTTGGAAACAGTCTATG, the sensor-assay potency score (higher = more potent) was -0.924.

Turning to TTTCTTTCTGGCAAGTTCCATC, the sensor-assay potency score (higher = more potent) is -0.776.

Take TTTCTGGCAAGTTCCATCCAGG: the sensor-assay potency score (higher = more potent) was -0.596.

TTGTTTGCCACAATACACTGGC displayed a sensor-assay potency score (higher = more potent) of 0.782.

TTTTTGGAAACAGTCTATGAAT: the sensor-assay potency score (higher = more potent) is -1.5.

Consider TTTGTTTGCCACAATACACTGG, for which the sensor-assay potency score (higher = more potent) is -0.196.

Sequence TTATCCTCTTTGTTTTGCCTGG displayed a sensor-assay potency score (higher = more potent) of -0.575.

TTGATGATAAAATCAATCTTTA showed a sensor-assay potency score (higher = more potent) of -0.855.

Sequence TTGAATTTAGATTTTTTCTTTC yielded a sensor-assay potency score (higher = more potent) of -0.493.

For the sequence TTTGCCACAATACACTGGCAGT, the sensor-assay potency score (higher = more potent) was -1.43.

Regarding TTAGATTTTTTCTTTCCTGTGC, the sensor-assay potency score (higher = more potent) came out at 0.654.

In the case of ATTATTTTTGGAAACAGTCTAT, the sensor-assay potency score (higher = more potent) is -0.496.

The next assay has as its target C2orf57. Described as above. As to conditions: shRNA.
The sequence TTCTCCTCAGCAGACTTGGTGG displayed a sensor-assay potency score (higher = more potent) of -0.95.

As to TTGTCTTTGTCTCCAGATGTTG, the sensor-assay potency score (higher = more potent) is -1.39.

TGACATCTTGTCTTTACCCAGG returned a sensor-assay potency score (higher = more potent) of -0.635.

For TCTCTCAGGAACACTCGCCATT, the sensor-assay potency score (higher = more potent) is -1.27.

TAGACCTGCTGTCATCCACGTT registered a sensor-assay potency score (higher = more potent) of -1.17.

AACAACTGCACTCTTGTCTTTG: the sensor-assay potency score (higher = more potent) is -0.961.

AAAACCACTAGACTCTGACTTG registered a sensor-assay potency score (higher = more potent) of -0.273.

For TTCTGGAACAACTGCACTCTTG, the sensor-assay potency score (higher = more potent) was -1.11.

For the origin of these results see the OligoGym collection.
Further: reference of the scale not given here.
